Compound activity from PubChem.
Shown are actives, neighbours in structure and some others; about 3.1% of the full set was active somewhere.
miR122 inh: inhibitors of miR-122 in Huh7 cells; Huh7 miR-122 Renilla luciferase sensor, 48 h; neutral wells = 0, positive control = 100; activation (reporter increase), % at 12.5 µM; hit rate 0.3% among 340,000;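 active means mean replicate activation score at least 90 and every replicate individually at or above 90; inconclusive means only one of the two criteria met; inactive means neither criterion met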;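 further: higher luciferase means less miR-122 activity so hits act as miR-122 inhibitors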
Statin myotox sup: suppressors of simvastatin-induced myotoxicity in C2C12 myotubes; AID 602340; ATP luminescence, 48 h; scaled: DMSO 0, geranylgeraniol control 100; rescue of ATP level, % at 7.49 µM; hit rate 0.78% among 330,000;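 active means mean ATP rescue above about 67%, or every replicate alone reaching that limit, limit read from the data, passing the limit was not always enough; inconclusive means no clear call, values can overlap the other calls; inactive means mean under the limit and some replicate under it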;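 further: myotubes were challenged with 10 µM simvastatin during compound exposure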
PAX8 inh HTS: PAX8 transcriptional activity inhibition. RMG-I TPO-luciferase reporter, SteadyGlo, 24 h. inhibition, % at 12.6 µM. hit rate 1.2% among 360,000. AID 652154;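 active means mean replicate inhibition at least 60% with every replicate also reaching 60%; inconclusive means only one of the two criteria is met; inactive means mean below 60% and not all replicates reaching 60%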;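 further: luciferase light reporting Pax8 driven TPO promoter activity; plate controls were median of neutral control wells for no effect and mitoxantrone controls for full effect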
Env fusion inh: inhibitors of HIV Env-mediated cell fusion. HeLa-JRFL Env/CEM21 cell fusion, luciferase. hit rate 1.1% among 360,000. inhibition, % at 12.3 µM. AID 651610;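 active means mean replicate inhibition score of at least 50 and every replicate individually at or above 50; inconclusive means only one of the two criteria met; inactive means mean below 50 and not all replicates reaching 50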;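 further: 0% = plate neutral controls and 100% = maraviroc near 300 nM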
EWS-Fli block: blocks EWS/Fli oncoprotein-driven transcription; inhibition, % at 12.6 µM; hit rate 0.67% among 350,000; A673 NR0B1-luciferase reporter, viability-normalised;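 active means mean inhibition of at least 50% after viability correction, with every replicate also passing that limit; inconclusive means mean reaches 50% but only one of two replicates passes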;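 further: firefly luciferase signal divided by Alamar Blue viability fluorescence both relative to DMSO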
GSIS activator: primary screen for activators of insulin secretion dependent on glucose, INS-1E cells, GLuc reporter luminescence; INS-1E GLuc reporter insulin secretion, 2-3 h; activation, % at 16.6 µM; hit rate 0.61% among 370,000;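 active means lowest replicate activation of at least 40%, so every replicate reaches that level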;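 further: 0% = median of neutral control wells and 100% = median of IBMX positive control wells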
* = called active by the depositor; u = inconclusive; x = no result given; [ ] = dose if it differs, or a comment.

SMILES	miR122 inh	Statin myotox sup	PAX8 inh HTS	Env fusion inh	EWS-Fli block	GSIS activator
COc1ccc(NC(=O)c2c3c(nc4ccccc24)CCN(Cc2ccccc2)C3)c(OC)c1	x	-7.1	0.7	1.6	14.9	10.8
C/C=C/c1ccccc1[C@H]1[C@@H](C#N)N(c2nc(CC)cs2)[C@H]1CO	x	x	x	x	1.2	-12.4
Cc1ccc(S(=O)(=O)CCC(=O)c2ccc(O)cc2O)cc1	6.0	-0.8	97.2*	-60.6	x	x
CCOC(=O)c1ccc(NS(=O)(=O)c2cc(-c3nnnn3CC)ccc2OC)cc1	4.4	-0.2	x	-124.8	x	x
CCCc1sc(N/N=C/c2ccccn2)nc1-c1ccc(F)cc1	-8.5	-48.9	x	x	x	x
OC[C@H]1[C@@H](c2ccc(-c3cccnc3)cc2)[C@H]2CN(CC3CCOCC3)CCCCN21	7.4[16.7 µM]	x	-5.2	x	3.4	x
CC(N)=Nc1ccc([N+](=O)[O-])cc1	3.9	x	-4.9	9.3	x	14.7
CCc1nnc(NC(=O)CSc2nnc(-c3ccc(NS(=O)(=O)c4ccccc4)cc3)o2)s1	-0.9	107.8*	24.4	x	14.6	3.7
NC(=O)Cn1cc(/C=N\NS(=O)(=O)c2ccc(Cl)cc2)c2ccccc21	127.8*	18.4	-4.1	-3.8	4.2	24.8
O=C(c1ccccc1)c1nc[nH]c1C(=O)Nc1ccccn1	-0.5	120.1*	x	x	x	x
c1ccc(-c2cc(CN3[C@@H]4CNC[C@H]3C4c3ccc(-c4ccncc4)cc3)no2)cc1 (some centres not stated)	x	x	-9.4	x	-2.5	7.9
NC(=O)c1ccsc1NC(=O)CCS(=O)(=O)c1ccccc1	x	x	32.6	-0.6	2.6	1.0
CC(C)(CNC(=S)NCCc1ccccc1)CNC(=S)NCCc1ccccc1	279.8*	x	21.3	12.9	16.8	-5.7
COc1ccc(CNC(=O)C[C@@H]2C[C@H]3c4cc(NS(C)(=O)=O)ccc4O[C@H]3[C@H](CO)O2)cc1	1.3[16.7 µM]	-4.4	x	x	-8.7	-5.4
O=C(O)c1c2c(nc3ccc(S(=O)(=O)N4CCC(C(=O)NCc5ccc(Cl)cc5)CC4)cc13)CCCC2	2.0	4.4	-5.9	-5.7	3.5	-8.2
CCC(C)[C@H]1COCCS(=O)(=O)N1Cc1ccc(Br)cc1 (some centres not stated)	1.1	117.2*	-3.2	-55.6	0.6	-35.6
O=C(N[C@@H]1CC[C@@H](CCNS(=O)(=O)c2cccc(Cl)c2)O[C@H]1CO)c1ccc(F)cc1	x	3.5	0.9	12.8[16.7 µM]	4.7	-26.0
Cc1ccc(C(=O)n2nc(-c3cccnc3)nc2N)cc1	-7.7	x	x	9.1	x	71.9*
Cc1ccn2c(NC3CCCCC3)c(-c3cccc(-c4cccc(Cl)c4)c3)nc2c1	37.0	5.6	17.4	69.6*	26.8	-19.0
Cn1c(=O)oc2cc(S(=O)(=O)NCCC(=O)NC3CCCc4ccccc43)ccc21 (configuration not stated)	-2.0	-7.2	x	x	12.0	x
COc1ccc2c3c([nH]c2c1)[C@@H](CO)N(C(=O)c1ccncc1)CC31CN(C(=O)CC2CC2)C1	x	x	x	x	-7.1	45.4
COC(=O)C1=C(C)N(Cc2cccc(C(F)(F)F)c2)C(=NCc2ccc3c(c2)OCO3)NC1CCc1ccccc1 (configuration not stated)	x	x	-6.7	41.2	14.0	114.2*
CCn1c(C)c(C(C)=O)c(N2CCCCC2)nc1=S	-2.4	79.0*	x	x	x	x
C=CC[C@]12CCc3ccccc3C1N(c1ccc(C(=O)OCC)cc1)C2=O (some centres not stated)	-2.1	0.3	12.2	61.5*	6.1	-13.9
CCOc1cc(N2CCOCC2)c(OCC)cc1NC(=O)CN1C(=O)NC2(CCc3ccccc32)C1=O (configuration not stated)	-11.5	88.7*	15.9	-28.7	x	x
SMILES	miR122 inh	Statin myotox sup	PAX8 inh HTS	Env fusion inh	EWS-Fli block	GSIS activator
O=S(=O)(NCC[C@@H]1CC[C@@H](NS(=O)(=O)c2ccccc2Cl)[C@@H](CO)O1)c1ccc(Cl)cc1	x	6.2	3.2	-3.9[16.7 µM]	-2.1	-14.9
O=C(/C=C/c1ccccc1)c1c[nH]c2ccccc12	8.3	-31.8	-11.7	-244.9	-118.3	-3.0
CC(=O)N1CCN(c2ccc(NC(=O)c3ccco3)cc2Cl)CC1	-3.7	-8.4	-36.9	7.4	x	11.3
C[C@H](CO)N1C[C@H](C)[C@H](CN(C)S(=O)(=O)c2ccc(F)cc2)Oc2ccc(NS(=O)(=O)c3ccccc3)cc2CC1=O	-4.8[16.7 µM]	-13.2	-3.8	85.6*[16.7 µM]	7.9	-3.3
CCCOc1ccc(C(=O)C(CN2CCCC2)c2ccccc2)cc1 (configuration not stated)	x	x	52.2	x	61.4*	32.2
CCC1=NN(C(=O)c2ccccc2Br)C(O)(c2ccc(Br)cc2)C1 (configuration not stated)	x	x	13.0	18.4	12.1	1.4
CCN(c1ccccc1)S(=O)(=O)c1cnc[nH]1	-2.4	87.6*	x	x	x	x
CC(C)C(=O)Nc1cccc(COc2ccc(CN(Cc3ccccc3)C(=O)OC(C)(C)C)cc2)c1	-7.0	-11.1	71.7*	58.2*	24.6	-21.0
O=S(=O)(NCc1cccnc1)c1ccc(Cl)c2ccccc12	174.7*	-1.9	-6.7	4.0	-2.4	14.0
COc1cc(-c2nc3ccccn3c2NCc2ccccc2)ccc1SC1CCCCC1	x	4.7	x	x	x	x
CCOC(=O)C(C)(C)N(Cc1ccc(C)cc1)S(=O)(=O)c1ccc(Cl)c([N+](=O)[O-])c1	x	x	-1.8	-4.4	72.6*	x
O=S(=O)(NCC1CCCO1)c1cc(Cl)ccc1Br (configuration not stated)	x	3.9	x	x	x	3.8
C[C@H](CO)N1C[C@H](C)[C@@H](CN(C)Cc2ccc(-c3ccccc3)cc2)Oc2c(NC(=O)Nc3ccccc3)cccc2C1=O	x	x	x	x	x	9.0
O=C(c1ccccc1F)N1CCN(Cc2cccc(Cl)c2)CC1	0.0	-30.4	x	69.2*	x	x
O=C1NC(c2cccc3ccccc23)Nc2ccccc21 (configuration not stated)	149.9*	x	37.5	-414.2	9.2	35.2
OC[C@H]1CC[C@@H]2O[C@H](CCc3ccc(C#CCc4ccccc4)cc3)[C@@H](n3cc(-c4ccccc4)nn3)C[C@@H]2O1	x	x	70.7*	x	13.3	x
Cc1cc(C(=O)COc2ccc(C#N)cc2)c(C)n1C1CC1	x	-17.0	-10.3	64.1*	-27.3	3.0
C[C@@H]1CCCCO[C@@H](CN(C)C(=O)Nc2cccc3ccccc23)[C@H](C)CN([C@@H](C)CO)C(=O)c2cc(NC(=O)NC3CCCCC3)ccc2O1	-2.7[16.7 µM]	x	-5.2	31.0[16.7 µM]	5.9	9.2
O=C1c2ccccc2C(=O)N1CCCN1C(=O)c2ccccc2C1=O	8.2	-0.8	-10.8	-4.0	-2.0	-3.0
